# CYP2C19 inhib – inhibitors of human CYP2C19. P33261. CYP2C19 Supersomes, luciferin-H EGE luminescence, 30 min. AID 778. hit rate 21% among 96,000. inhibition, % at 5 µM;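 active = CYP2C19 inhibition above a set limit at 5 µM in the primary screen, cut at about 50% in these data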;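 also: plate controls were negative control wells for no effect and 2.5 mM tranylcypromine positive control for full effect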
# Cav32 inh – human Cav3.2 channel inhibition, primary screen; O95180; Cav3.2-expressing cells, Fluo-4 calcium fluorescence FDSS; hits give low values; B-score at 10 µM; hit rate 4% among 100,000; AID 449739;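 active = single-dose well whose peak fluorescence ratio is a statistical outlier from its plate by either plate-standardised score or position-corrected B-score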
# PTK2B oligo ant – Pyk2 (human) oligomerization antagonism. Q14289. Q293 cells, Pyk2 FERM NanoBiT luminescence; hits give low values. z-score (the deposit names both 25 µM and 10 µM). hit rate 0.83% among 99,000;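 active = Z-score of -3 or lower, scaled per plate to the spread of control and sample wells; inactive = z-score above -3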;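 also: negative z-score means lost luminescence so less FERM oligomerization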
# Target sequence (Q14289 whole entry, looked up): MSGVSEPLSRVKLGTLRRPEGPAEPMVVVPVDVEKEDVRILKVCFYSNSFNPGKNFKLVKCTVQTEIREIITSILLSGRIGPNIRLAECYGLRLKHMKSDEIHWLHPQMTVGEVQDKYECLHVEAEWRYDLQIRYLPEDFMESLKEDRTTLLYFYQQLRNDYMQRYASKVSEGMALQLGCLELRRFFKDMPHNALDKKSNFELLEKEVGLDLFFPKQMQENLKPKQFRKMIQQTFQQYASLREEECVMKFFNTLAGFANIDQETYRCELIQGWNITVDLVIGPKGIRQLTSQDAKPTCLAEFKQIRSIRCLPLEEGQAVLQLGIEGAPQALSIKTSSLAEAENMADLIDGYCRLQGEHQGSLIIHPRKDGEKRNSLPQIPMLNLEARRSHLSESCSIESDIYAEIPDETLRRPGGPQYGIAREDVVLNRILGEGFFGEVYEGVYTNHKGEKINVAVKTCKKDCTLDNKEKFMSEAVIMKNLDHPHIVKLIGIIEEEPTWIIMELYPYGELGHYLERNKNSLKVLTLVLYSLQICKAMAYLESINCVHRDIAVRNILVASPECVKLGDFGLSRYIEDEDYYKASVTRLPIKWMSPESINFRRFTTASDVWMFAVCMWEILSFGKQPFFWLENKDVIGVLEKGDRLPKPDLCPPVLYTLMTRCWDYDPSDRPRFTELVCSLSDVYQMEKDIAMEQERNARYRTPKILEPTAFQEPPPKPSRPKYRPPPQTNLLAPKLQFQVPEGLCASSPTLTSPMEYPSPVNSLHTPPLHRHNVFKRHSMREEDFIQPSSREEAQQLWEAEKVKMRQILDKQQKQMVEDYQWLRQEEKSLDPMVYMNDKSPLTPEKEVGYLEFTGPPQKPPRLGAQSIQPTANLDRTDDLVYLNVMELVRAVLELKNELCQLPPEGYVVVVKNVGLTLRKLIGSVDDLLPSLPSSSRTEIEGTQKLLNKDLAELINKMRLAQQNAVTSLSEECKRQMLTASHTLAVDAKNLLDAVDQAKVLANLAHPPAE
# CYP2C9 inh – blocks human cytochrome P450 2C9; CYP2C9 Supersomes, luciferin-H conversion, luminescence; inhibition, % at 5 µM; hit rate 20% among 96,000; AID 777;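 active = blocking of liver enzyme CYP2C9 beyond about 50% at 5 µM, limit read from the data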
# CYP2C9 activ – CYP2C9 (human) activation. P11712. recombinant CYP2C9, luciferin-H conversion, luminescence; hits give high values; factor 1 = untreated enzyme, 0 = blocked. activation factor at 5 µM. hit rate 1.4% among 96,000;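 active = activation factor of 2 or more for CYP2C9 at a 5 µM dose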;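 also: 0 = sulfaphenazole-blocked wells and 1 = vehicle-only wells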
# CYP2C19 act – activators of human cytochrome P450 2C19; P33261; recombinant CYP2C19, luciferin-H EGE luminescence; hits give high values; 0 = fully inhibited enzyme, 1 = untreated enzyme; activation factor at 5 µM; 96,000 tested, under 10 active; AID 1025;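 active = activation factor of at least 2 at 5 µM in the primary screen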;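 also: 0 = wells with 2.5 mM tranylcypromine and 1 = vehicle-only wells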
# An asterisk follows results filed as active; nt = no result given. Shown are actives, neighbours in structure and some others; about 27% of the full set was active somewhere.
SMILES,CYP2C19 inhib,Cav32 inh,PTK2B oligo ant,CYP2C9 inh,CYP2C9 activ,CYP2C19 act
CCN(CC)c1ccc(NC(=O)c2cncc(Br)c2)cc1,-9.4,-0.97,0.24,-25.6,1.3,1.1
CC(C)C(C(=O)Nc1ccc(S(=O)(=O)N2CCOCC2)cc1)N1C(=O)c2ccccc2C1=O (stereo unspecified),-9.4,0.131,-0.11,5.4,0.9,1.1
O=C(CSc1nc2c(cnn2-c2ccc(F)cc2)c(=O)[nH]1)N1CCCc2ccccc21,-1.8,-0.68,-1.36,28.2,0.7,1
CC(=O)NCC1=C(NC(C)=O)C2CC1C(C)(C)C2C (stereo unspecified),8.9,nt,nt,11.2,0.9,0.9
O=C(O)c1ccc2c(c1)-c1nc3ccccc3n1C2=O,-2.4,-0.168,1.1,9.2,0.9,1
N#Cc1nc(COc2ccccc2)oc1N1CCCCCC1,14.6,-4*,nt,22.7,0.8,0.9
Cc1ccc(NCc2nnc(SCc3ccc(C#N)cc3)n2Cc2ccco2)c(C)c1,91.8*,-6.45*,0.26,93.9*,0.1,0.1
CC(C)N(C(=O)C(=O)c1cccn1-c1ccccc1C#N)C(C)C,54.2*,0.183,-0.39,27.2,0.7,0.5
CSCC[C@H](NC(=O)NCc1ccc(F)cc1)C(=O)O,-0.1,0.607,-0.5,3.7,1,1
CCc1ccc(C(=O)COc2ccc(NC(C)=O)cc2)cc1,87.5*,1.15,0.91,77.3*,0.2,0.1
COc1ccc(N=c2oc3cc(O)ccc3cc2C(=O)NCC2CCCO2)cc1 (stereo unspecified),14.2,-1.78,-2.5,52.0*,0.5,0.9
Cc1ccc(N(CC(=O)Nc2ccccc2C(=O)NCc2ccco2)S(=O)(=O)c2ccccc2)cc1C,92.2*,-6.04*,-1.77,98.3*,0,0.1
CC(=O)NC(CC(C)C)C(=O)NC(=O)NCc1ccccc1 (stereo unspecified),19.5,0.637,-0.39,-5.2,1.1,0.8
CCC(OC(=O)c1nsc(Cl)c1Cl)C(=O)NCc1ccco1 (stereo unspecified),59.3*,-1.09,1.21,57.2*,0.4,0.4
CCOC(=O)N1CCC(Nc2c(-c3ccccc3)c(=O)c2=O)CC1,32.7,1.47,-0.01,25.5,0.7,0.7
Cc1cc(C(=O)N/N=C/c2cccs2)no1,nt,nt,-1.42,nt,nt,nt
CCOC(=O)CNC(=O)c1ccccc1Br,-2.7,0.0273,0.48,-11.0,1.1,1
CCC(C)NC(=O)C1CN(S(=O)(=O)c2ccccc2)CCN1S(=O)(=O)c1ccccc1 (stereo unspecified),66.3*,1.61,-0.4,22.8,0.8,0.3
Cc1ccc(C(NC(N)=O)c2ccccc2C)cc1 (stereo unspecified),99.0*,-0.679,0.82,48.8,0.5,0
Nn1c(SCC(=O)Nc2ccc3c(c2)OCO3)nnc1-c1ccccc1,27.6,1.67,0.32,50.6*,0.5,0.7
Cc1ccc(-n2sc3ccccc3c2=O)cc1S(=O)(=O)N1CCCCC1,30.3,-1.14,nt,89.1*,0.1,0.7
CC(=O)Nc1ccc(-c2cc(NC(C)=O)n(-c3ccccc3)n2)cc1,29.2,0.382,-0.55,19.1,0.8,0.7
CCOCC(=O)N1CCc2ccccc21,4.5,0.631,0.44,-6.5,1.1,1
O=C(CSc1nnc(NC2CCCCC2)s1)Nc1ccc(N2CCOCC2)cc1,-1.9,1.76,-1.71,17.7,0.8,1
CCOC(=O)CC(=O)CSc1nc(C)cc(-c2cccnc2)c1C#N,28.1,0.15,-0.72,72.6*,0.3,0.7
SMILES,CYP2C19 inhib,Cav32 inh,PTK2B oligo ant,CYP2C9 inh,CYP2C9 activ,CYP2C19 act
O=C(O)CC(c1ccc(Cl)cc1)N1C(=O)CCC1=O (stereo unspecified),-3.8,0.491,0.46,9.3,0.9,1
Cc1ccc2nc(N3CCN(S(=O)(=O)c4ccc5c(c4)OCCO5)CC3)c(C#N)cc2c1,70.2*,-0.779,-2.92,50.0*,0.5,0.3
Cc1nc2sccc2c(=O)n1-c1cccc(Cl)c1,70.3*,0.635,-0.28,13.5,0.9,0.3
O=C(O)c1cn(-c2ccc(F)c(F)c2)c2c(F)c(F)c(F)c(F)c2c1=O,9.4,0.702,0.08,6.6,0.9,0.9
COC(=O)NNC(=S)NCc1ccccc1,nt,nt,1.12,nt,nt,nt
O=C(c1cc(-c2ccncc2)nc2ccc(Br)cc12)N1CCN(c2ccccn2)CC1,79.3*,-0.528,-0.47,97.9*,0,0.2
COC(=O)c1cc2ccsc2n1CC(=O)Nc1cc(C)cc(C)c1,38.0,-1.47,-1.29,66.4*,0.3,0.6
COc1ccccc1CC(=O)N1CCCC1,-9.0,-0.134,0.87,-38.8,1.4,1.1
COc1ccc(NS(=O)(=O)c2ccc(N3C(=O)CCC3=O)cc2)cc1,85.5*,1.47,1.17,70.3*,0.3,0.1
c1ccc(Cn2c(CNc3nc4ccccc4n3CCN3CCCCC3)nc3ccccc32)cc1,nt,-3.81*,0.25,nt,nt,nt
CCSc1nc(C)c(C(C)=O)cc1C#N,26.1,-2.33,0.28,9.6,0.9,0.7
CCN(CC)CCOC(=O)C1c2ccccc2Oc2ccccc21,30.0,0.807,0.39,-9.4,1.1,0.7
C/C(=C\C(=O)c1ccc(Cl)cc1)NCc1ccc2c(c1)OCO2,24.9,-0.431,0.98,25.6,0.7,0.8
Fc1ccc(C2CC(c3ccccc3)Nc3ncnn32)cc1 (stereo unspecified),53.3*,0.508,nt,-2.3,1,0.5
CCN(CC)CC(=O)N1c2ccccc2Sc2ccc(Cl)cc21,nt,-0.38,-0.48,nt,nt,nt
Cc1cc(O)c(/C=N/Nc2ccccc2Cl)c(=O)o1,29.7,-0.0411,-0.69,27.0,0.7,0.7
Cc1ccc(NC(=O)c2cc3nc(C)cc(C)n3n2)cc1,-4.0,-0.705,-0.25,4.6,1,1
CCOC(=O)/C(C#N)=C/c1cc(C)n(-c2ccc(Br)cc2)c1C,-6.1,nt,nt,0.7,1,1.1
Cc1ccc(C(=O)N2CCCC(c3nc4c(nnn4Cc4ccccc4)c(=O)[nH]3)C2)cc1 (stereo unspecified),9.8,1.79,0.88,47.1,0.5,0.9
CC1(O)c2ccccc2C(=O)N1CCc1ccccc1F (stereo unspecified),95.6*,-0.546,0.08,24.8,0.8,0
CCN(CC)C(=O)COC(=O)c1cc(-c2ccc(OC)cc2)nc2ccccc12,91.3*,-3.19,-1.86,97.5*,0,0.1
S=c1[nH]nc(Cc2c[nH]c3ccccc23)o1,-2.8,0.75,1.5,11.6,0.9,1
Cc1cc(C2N=C(N)Nc3nc4ccccc4n32)c(C)n1-c1ccccc1Cl (stereo unspecified),68.9*,-2.88,0.25,79.8*,0.2,0.3
Cc1ccc(N=C2C(=S)N(c3ccc(C)cc3)C(=N)N2/N=C/c2ccc(Cl)cc2)cc1,nt,-1.39,0.17,nt,nt,nt
COC(=O)c1ccc(CSc2ccc3nnc(-c4cccnc4)n3n2)o1,36.4,nt,nt,36.5,0.6,0.6
O=C1C2ON(c3ccccc3)C(c3ccncc3)C2C(=O)N1c1ccccc1 (stereo unspecified),99.5*,0.51,-0.63,86.0*,0.1,0
S=C(NCc1cccnc1)Nc1ccc(Cl)cc1,38.6,nt,1.09,35.2,0.6,0.6

# Bioassay records (PubChem BioAssay)
